Results taken from PubChem BioAssay AID1053125 (Broad Institute, 2014).
Entries with a potency or affinity are not part of this list. Active and inactive are the calls of the source.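 Rule for the calls: active = viability loss whose fitted half-maximal concentration is at most twice the top valid tested dose; inconclusive = flat curve with 30 to 70% loss, or poor fit; inactive = the rest.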

Assay: HepG2 cell cytotoxicity, dose response, cytotoxicity control, ATP luminescence, cherry-pick, set 6 (AID 1053125);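 note: negative values mean loss of viability signal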
Conditions: HepG2 viability, ATP luminescence (CellTiter-Glo), 72 h; series mostly up to 26 µM
With `Cc1cc(-n2c(=O)c(C#N)cc3c(=O)n4cccc(C)c4nc32)no1` the outcome was “inactive”.
With `CCN(CC)CCCNc1nc(C)cc(COC)c1C#N` the outcome was “inactive”.
In the case of `Cc1cc(C)nc(SCC(=O)Nc2ccc(S(=O)(=O)Nc3onc(C)c3C)cc2)n1`, the outcome is reported as “inactive”.
In the case of `Cc1ccc(S(=O)(=O)CCC(=O)OCC(=O)Nc2cccc(S(=O)(=O)N3CCCCC3)c2)cc1`, the outcome is reported as “inactive”.
With `CCCOc1ccc(NC(=O)c2c(-c3ccccc3)noc2C)cc1` the outcome was “inactive”.
With `O=C(NCc1nnnn1-c1ccc(Cl)cc1)C1CC(=O)N(c2ccc(F)cc2)C1` (stereo not drawn) the outcome was “inactive”.
For `Cc1cccn2c(=O)c3cc(C(=O)NCCc4ccccc4)c(=N)n(CCCn4ccnc4)c3nc12`, the outcome was “inactive”.
With `CN1CCc2c(sc(NC(=O)Cc3ccccc3)c2C#N)C1` the outcome was “inactive”.
In the case of `Cc1c(C=O)c2ccccn2c1C(=O)c1cccs1`, the outcome is reported as “inactive”.
In the case of `O=C(Nc1ccc(-c2ccco2)cc1)C1CCCN(Cc2ccco2)C1` (stereo not drawn), the outcome is reported as “inactive”.
With `COc1ccc(CCNC(=O)CSc2cn(Cc3cccc(C)c3)c3ccccc23)cc1OC` the outcome was “inactive”.
In the case of `CCC(=O)N1C(C(=O)NCc2ccc(OC)cc2)CSC1c1ccc(OC)cc1` (stereo not drawn), the outcome is reported as “inactive”.
With `COC(=O)C1=CN(Cc2ccc(OC)c(OC)c2)C=C(C(=O)OC)C1c1cccc(F)c1` the outcome was “inactive”.
With `COc1ccc(NC(=O)C2CCC(CNS(=O)(=O)c3cccs3)CC2)cc1` (stereo not drawn) the outcome was “inactive”.
For `O=C(O)c1[nH]c2ccccc2c1C(c1cc(Br)ccc1O)c1c(C(=O)O)[nH]c2ccccc12`, the outcome was “inactive”.
In the case of `O=C(NNc1cc(N2CCCC2)nc(N2CCCC2)n1)c1ccc([N+](=O)[O-])cc1`, the outcome is reported as “inactive”.
With `CCN(CC)CCN1C2=C(C(=O)CC(C)(C)C2)C(c2cccc(F)c2)C2=C1CC(C)(C)CC2=O` the outcome was “inactive”.
With `O=C(CCCn1c(=O)c2sccc2n(Cc2cc(=O)n3ccccc3n2)c1=O)NCc1ccco1` the outcome was “inactive”.
